Compound activity (PubChem)
Most compounds without a hit are left out; they make up all but 2.7% or so of the library.
PP5 inh = PP5 phosphatase inhibitors, primary screen, biochemical, fluorescence; purified PP5c, OMFP substrate fluorescence; Serine/threonine-protein phosphatase 5 (Homo sapiens), P53041; AID 1987, 2009; 320,000 tested, 0.18% active; inhibition, % at 6.7 µM;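 active means inhibition above the campaign's mean inhibition across all tested compounds plus 3 SD, cut at about 9.5% in these data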;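 further: 0% = DMSO only and 100% = 100 µM cantharidin control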
PP1 counter = PP1-alpha phosphatase inhibitors, primary screen, counter-screen for PP5 inhibitor project, biochemical, fluorescence, OMFP substrate, single point; Serine/threonine-protein phosphatase PP1-alpha catalytic subunit (Homo sapiens), P62136; purified PP1alpha; inhibition, % at 6.7 µM; 320,000 tested, 0.9% active;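 active means inhibition above the mean inhibition of all tested compounds plus 3 SD, computed separately for each screening campaign, cut at about 15% in these data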
PREPL inh = PREPL enzyme inhibitors, primary screen, biochemical, fluorescence polarization; AID 2751, 2010; 320,000 tested, 0.68% active; recombinant PREPL, fluorescence polarization activity-based probe; Prolyl endopeptidase-like (Homo sapiens), Q4J6C6; inhibition, % at 5.96 µM;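 further: 0% = enzyme with DMSO and 100% = wells lacking enzyme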
ANO1 activ = TMEM16A chloride channel activators or potentiators, primary screen, cell-based, HTS. Anoctamin-1 (Mus musculus), Q8BHY3. HEK293 TMEM16A/YFP-H148Q/I152L, iodide quench fluorescence; stronger effect = lower value. B-score at 10 µM. 340,000 tested, 0.3% active;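 active means fluorescence-ratio B-score plate-corrected deviation score at least 3 library SD below zero, with starting fluorescence score within 5 deviations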;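 further: channel opened by trigger with iodide after compound preincubation; score built on the fluorescence ratio of max minus min over baseline; more negative score means more quench and so TMEM16A activation or potentiation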
Target sequence (Q8BHY3 whole entry, looked up): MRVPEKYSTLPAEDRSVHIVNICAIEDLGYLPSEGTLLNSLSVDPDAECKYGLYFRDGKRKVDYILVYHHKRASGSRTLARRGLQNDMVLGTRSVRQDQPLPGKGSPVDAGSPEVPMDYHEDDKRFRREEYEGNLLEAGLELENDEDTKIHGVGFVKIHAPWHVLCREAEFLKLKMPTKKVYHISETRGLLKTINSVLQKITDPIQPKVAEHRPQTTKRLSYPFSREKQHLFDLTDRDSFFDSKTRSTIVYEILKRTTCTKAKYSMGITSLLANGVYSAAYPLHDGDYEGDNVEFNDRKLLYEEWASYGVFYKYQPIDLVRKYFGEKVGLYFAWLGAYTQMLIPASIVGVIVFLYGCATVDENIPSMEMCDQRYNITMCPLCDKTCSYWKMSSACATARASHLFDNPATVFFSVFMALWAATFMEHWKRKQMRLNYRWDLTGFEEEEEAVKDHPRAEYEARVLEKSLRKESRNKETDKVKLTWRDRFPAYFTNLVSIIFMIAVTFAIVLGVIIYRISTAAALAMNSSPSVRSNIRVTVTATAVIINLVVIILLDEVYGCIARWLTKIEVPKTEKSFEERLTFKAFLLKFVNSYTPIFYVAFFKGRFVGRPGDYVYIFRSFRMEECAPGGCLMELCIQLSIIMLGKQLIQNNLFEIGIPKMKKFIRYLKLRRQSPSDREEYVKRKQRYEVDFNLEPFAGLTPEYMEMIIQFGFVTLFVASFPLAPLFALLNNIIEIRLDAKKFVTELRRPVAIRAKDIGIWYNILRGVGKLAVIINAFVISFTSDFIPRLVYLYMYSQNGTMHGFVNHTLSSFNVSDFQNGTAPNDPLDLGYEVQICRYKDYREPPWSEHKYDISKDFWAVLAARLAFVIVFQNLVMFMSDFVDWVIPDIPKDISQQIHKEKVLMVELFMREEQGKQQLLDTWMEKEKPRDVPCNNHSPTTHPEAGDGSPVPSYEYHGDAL
DNA FID counter = compounds displacing fluorescent DNA intercalator, primary screen, artefact control for HCV NS3 helicase inhibitor project, biochemical, FID fluorescence; DNA fluorescent intercalator displacement; inhibition, % at 7.9 µM; 290,000 tested, 0.17% active; AID 1845, 2009; in the data active means inhibition above about 37%;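 further: 0% = vehicle and 100% = reference compound; higher means more ethidium bromide displaced from hairpin DNA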
TMEM16A inh = TMEM16A chloride channel inhibitors, primary screen, cell-based, HTS. 310,000 tested, 1.2% active. Anoctamin-1 (Mus musculus), Q8BHY3. HEK293 TMEM16A/YFP iodide influx fluorescence, ionomycin. AID 588511, 2011. normalized B-score (activity score, 25-100; higher = stronger inhibition) at 10 µM;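 active means ratio plate-corrected score three or more library SD toward inhibition, starting fluorescence score within five deviations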;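 further: score derived from kinetic fluorescence span divided by baseline fluorescence per well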
PP1 inh confirm = PP1 phosphatase inhibitors, confirmation, biochemical, fluorescence, OMFP substrate, triplicate | purified PP1alpha | shares compounds with PP1 counter | inhibition, % at 6.7 µM | 1,900 tested, 52% active;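 active means mean PP1 inhibition above a set limit taken from the earlier primary screen, cut at about 15% in these data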
PP5 counter = PP5 phosphatase inhibition by PP1 hits, confirmation, counter-screen for PP1 inhibitor project, biochemical, fluorescence, triplicate. shares compounds with PP1 counter. purified PP5c, OMFP fluorescence. inhibition, % at 6.7 µM. 1,900 tested, 4% active. AID 2360, 2010;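 active means mean PP5 inhibition over triplicate wells above about 9.5% taken from the earlier PP1 screen, limit read from the data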
PREPL inh cf = human PREPL enzyme inhibitors, confirmation, biochemical, fluorescence polarization; inhibition, % at 5.96 µM; shares compounds with PREPL inh; recombinant PREPL, fluorescence polarization activity probe; 2,000 tested, 67% active; AID 2803, 2010;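 further: 0% = protein with DMSO and 100% = wells lacking protein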
Numbers without * were called inactive; i = inactive; . = not tested or not shown. Unless noted, no stated cut-off is given here; in the data, active means inhibition above about 43%; inactive means the rest.

SMILES | PP5 inh | PP1 counter | PREPL inh | ANO1 activ | DNA FID counter | TMEM16A inh | PP1 inh confirm | PP5 counter | PREPL inh cf
CCN(CC)CCN1c2ccccc2Sc2ccc3ccccc3c21 | -2 | -2 | 46* | i | 6 | i | . | . | 37
Fc1ccc(C2CC(c3ccco3)=NN2c2ccccc2)cc1 (stereo not drawn) | 2 | 3 | 4 | i | -5 | i | . | . | .
c1ccc(N2CCN(c3nc(-c4ccccn4)nc4ccccc34)CC2)cc1 | 2 | 64* | 83* | i | -19 | i | 46* | 0 | 79*
Cc1ccc(Nc2nc(NCc3ccco3)c3ccccc3n2)cc1 | 4 | 20* | 57* | i | 20 | i | 15 | -2 | 45*
Clc1ccc2nc(-c3ccccn3)c(Nc3ccc4c(c3)OCO4)n2c1 | 3 | 46* | 67* | i | -8 | i | 40* | -1 | 54*
CCc1ccc(N=Nc2ccc(O)c3[nH]cnc23)cc1 | 0 | 21* | 18 | i | . | . | 10 | -1 | .
O=c1[nH]n2c(=O)c3c([nH]c2c1N=Nc1cccc(Cl)c1)CCCC3 | 2 | 37* | 55* | i | -33 | i | 26* | 0 | 58*
O=C(C1COc2ccccc2O1)N1CCN(Cc2ccc(Br)cc2F)CC1 (stereo not drawn) | 2 | 1 | -6 | i | -45 | i | . | . | .
NCCc1ccc(O)c(O)c1 | 2 | -4 | 11 | i | 1 | i | . | . | .
Cc1ccc(S(=O)(=O)N2CCC(=O)N(C(COCc3ccc(C(F)(F)F)cc3)C(C)C)CC2)cc1 (stereo not drawn) | 6 | 9 | 34 | i | -36 | i | . | . | .
CCN(CC(=O)Nc1ccc2c(c1)OCCO2)C(=O)c1cc(=O)[nH]c2ccccc12 | -4 | 2 | -7 | i | . | i | . | . | .
C#CCOCCOCCOCCNc1nc(N2CCN(C(=O)CCCCCCCCCCNC(=O)[C@H](CCCCN)n3cc(C)nn3)CC2)nc(N2CCN(C(=O)CCCCCCCCCCNC(=O)[C@H](CCCN=C(N)N)n3cc(C[C@@H](C)CC)nn3)CC2)n1 | 5 | 53* | 47* | . | . | 100* | 50* | 0 | 56*
Cc1ccc(C(=O)COc2nc(C)nc3ccccc23)cc1 | -1 | -3 | 8 | i | -1 | i | . | . | .
CCC(C)Sc1cccc(-c2nc3ccc(Cl)cn3c2NCc2ccccc2)c1 (stereo not drawn) | 5 | 19* | 5 | i | . | i | 5 | 3 | .
O=C(COc1cccc(Br)c1)Nc1ccc(N2CCOCC2)cc1N1CCOCC1 | -3 | 0 | 46* | i | . | . | . | . | 37
CC(=O)N1CCN(C(=O)COC(=O)/C=C/c2ccccc2[N+](=O)[O-])CC1 | . | . | 32 | i | . | . | . | . | .
CCOc1ccc2nc3cc(NCc4ccc(OC)cc4)ccc3c(N)c2c1 | 15* | 65* | 102* | -6.9* | 7 | i | 16* | 38* | 79*
COC(=O)CCC(=O)OC1(C)C(=O)C=C2C=C(C3CC3)N(C3CCCCC3)C=C2C1=O (stereo not drawn) | 8 | 5 | 10 | i | . | i | . | . | .
COc1ccc(C(=O)NC(CCSC)C(=O)NCc2nnc3ccccn23)cc1 (stereo not drawn) | . | . | . | i | . | . | . | . | .
COc1ccc(C(CNC(=O)C(C)c2ccc3cc(OC)ccc3c2)N(C)C)cc1 (stereo not drawn) | 0 | -2 | 16 | i | 16 | i | . | . | .
COCCN(C(=O)COC(=O)c1ccc(-c2ccccc2)cc1)c1c(N)n(Cc2ccccc2)c(=O)[nH]c1=O | . | . | . | i | . | . | . | . | .
CCOc1ccccc1C(=O)Nc1nn[nH]n1 | 0 | -2 | 6 | i | 3 | i | . | . | .
CCCCCCCCCCCCCCCC[n+]1cccc(C(=O)N(CC)CC)c1 | 5 | 31* | 50* | i | 16 | i | -6 | 4 | 51*
CCOC(=O)N1CCC(NC(=O)C2CCN(Cc3nc(-c4ccc(CC)cc4)oc3C)CC2)CC1 | . | . | . | i | . | . | . | . | .
COc1ccccc1Nc1nc(NCc2ccco2)c2ccccc2n1 | 2 | 4 | 6 | i | 13 | i | . | . | .
